Source: PubChem (Fisher Drug Discovery Resource Center)
This is a sample that favours compounds with a hit; in the whole collection about 0.24% have one here.
mcGAS inh: blocks mouse cGAS activity; Q8C6L5; recombinant cGAS, Kinase-Glo ATP depletion luminescence; inhibition, % at 12.5 µM; 0.15% of 160,000 active; AID 1259399;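 also: 0% = negative control wells and 100% = reference inhibitor with no enzyme activity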
Target sequence (Q8C6L5 whole entry, looked up): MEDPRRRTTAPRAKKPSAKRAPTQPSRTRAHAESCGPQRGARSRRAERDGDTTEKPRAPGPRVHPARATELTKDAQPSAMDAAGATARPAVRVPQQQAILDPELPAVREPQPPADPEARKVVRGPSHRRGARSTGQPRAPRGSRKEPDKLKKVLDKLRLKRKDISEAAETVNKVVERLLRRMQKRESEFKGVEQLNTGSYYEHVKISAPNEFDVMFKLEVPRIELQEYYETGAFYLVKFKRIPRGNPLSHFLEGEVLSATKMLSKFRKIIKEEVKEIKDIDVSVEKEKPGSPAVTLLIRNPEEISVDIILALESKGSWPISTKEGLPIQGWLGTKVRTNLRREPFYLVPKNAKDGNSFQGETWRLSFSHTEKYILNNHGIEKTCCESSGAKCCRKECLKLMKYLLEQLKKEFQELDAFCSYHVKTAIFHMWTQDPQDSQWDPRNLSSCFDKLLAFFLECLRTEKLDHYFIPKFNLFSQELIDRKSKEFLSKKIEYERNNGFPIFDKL
NPYLR7 ag: activates Aedes aegypti NPYLR7 receptor | HEK293T NPYLR7/Galpha15, GCaMP6s calcium fluorescence | activation, % at 10 µM | 0.15% of 270,000 active | AID 1259423; in the data active = activation above about 40%;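 also: 0% = vehicle and 100% = reference agonist at the receptor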
hcGAS lum: inhibitors of human cGAS; recombinant h-cGAS, ATP depletion, Kinase-Glo luminescence; inhibition, % at 12.5 µM; AID 1259398; Q8N884; 0.081% of 290,000 active;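 also: 0% = vehicle reaction and 100% = reaction without DNA for no activity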
Starred values were filed as active, the others as inactive; · = no result given; + = active, no number; ! = not confirmed by another sample. Rule as the data show it, unless noted: active = inhibition above about 40%; inactive = the rest.

SMILES | mcGAS inh | NPYLR7 ag | hcGAS lum
O=C(NCCN1CCN(c2nc(Cc3ccc(F)cc3)ns2)CC1)Nc1ccc(Cl)cc1Cl | -1 | -3 | 2
N#CC1C(=N)SC(=N)C(C#N)C1c1cccc(Cl)c1Cl (centres undefined) | 18 | 14 | -2
c1ccc(-c2noc(C3CCN(Cc4cc5n(n4)CCNC5)CC3)n2)cc1 | · | 17 | -2
CC(C)C(C(=O)O)n1c(O)c(C2=c3cc(Br)ccc3=NC2=O)sc1=S (centres undefined) | -1 | -1 | -1
COc1ccc2nc(/C=C/C(=O)c3ccc(O)cc3)ccc2c1 | 76* | -3 | -6
COc1ccc(C(=O)NC(C(=O)NC2CC2)C2CCN(S(=O)(=O)c3ccc(Cl)cc3)CC2)cc1 (centres undefined) | -6 | 9 | -6
Cc1ccc(CNC(=O)NC(c2ccc3c(c2)OCCCO3)C(C)C)cc1F (centres undefined) | -9 | 47* | -13
Cc1ccc2oc(-c3cccc(C)c3OCC(=O)NCc3ccc(F)cc3)nc2c1 | -3 | -3 | -1
O=C(O)C1Nc2ccc(Br)cc2C2C=CCC12 (centres undefined) | 85* | 1 | 39
CSc1ccccc1NC(=O)c1cccc2cccnc12 | · | 6 | 1
Cc1ccc(C=C(C#N)S(=O)(=O)c2ccc(Br)cc2)o1 | · | 5 | -6
COCCCN(CC(=O)N(CCc1c[nH]c2ccccc12)Cc1ccc(C(C)(C)C)cc1)C(=O)C1CC1 | -5 | 2 | -11
O=C(O)CCn1c(O)c(C=C2C=Nc3ccccc32)sc1=S | -1 | 46* | 4
CN(Cc1ccc(Br)cc1)C(=O)CCl | 42* | 0 | -4
COc1ccccc1-c1cc(C(=O)N2CCc3ccccc3C2)nc2cc(C(C)(C)C)nn12 | 84* | -2 | 6
Cc1ccc(Cl)cc1NC(=O)CC(=O)NC1CCN(S(C)(=O)=O)CC1 | · | 3 | -1
O=C(C1=C(O)c2ccccc2S(=O)(=O)N1)c1ccc(Cl)s1 | · | 5 | 41*
CC(N)C(=O)Nc1nnc(-c2ccccc2)s1 (centres undefined) | -5 | -7 | -6
CCN1/C(=C\C=C2/SC(=NCc3ccccc3)N(C)C2=O)Sc2ccccc21 | 1 | -5 | 0
O=C(O)c1csc(CSc2nnc(-c3ccncc3)n2-c2cccc(C(F)(F)F)c2)n1 | 1 | 49* | 1
CCN(CC(=O)NC(C)C)C(=O)CCc1ccc(-c2ccc(OC)cc2)o1 | · | 4 | -5
CCN(CC)CCCNC(=O)c1cc(C2CC2)on1 | -5 | · | -9
CCCCC(CC)CN=C(N)NC(N)=NCCCCCCN=C(N)NC(N)=NCC(CC)CCCC (centres undefined) | -5 | 46*! | 4
Nc1c(S(=O)(=O)O)cc(Nc2ccc(Nc3nc(Cl)nc(Nc4ccc(S(=O)(=O)O)cc4)n3)c(S(=O)(=O)O)c2)c2c1C(=O)c1ccccc1C2=O | 67* | 0 | 35
Cc1ccc(C(=O)NN2C(=O)C3C4C=CC(C5CC45)C3C2=O)cc1 (centres undefined) | -7 | 9 | -6
SMILES | mcGAS inh | NPYLR7 ag | hcGAS lum
O[C@@H]1CNCC[C@H]1CNCc1ccc(-c2ccccn2)cc1 | -10 | 2 | -5
Cc1[nH]c(/C=C2\C(=O)Nc3ccc(S(=O)(=O)N(C)c4cccc(Cl)c4)cc32)c(C)c1C(=O)N1CCN(C)CC1 | -1 | 41 | -1
N#C/C(=C\c1ccc(O)c(O)c1)C(=O)c1ccc(O)c(O)c1 | 15 | 16 | 19
O=C1SC(Nc2ccc(Br)cc2)C(=O)N1c1ccccc1 (centres undefined) | -4 | 85* | -6
O=C(C=Cc1ccc([N+](=O)[O-])o1)c1ccc(F)cc1 | · | -8 | -1
N#Cc1ccccc1NC(=O)CCN1CCC(n2cncn2)CC1 | · | 9 | -10
Cc1cc2c(c(-c3ccc(S(N)(=O)=O)cc3F)c1)OC(CN)C2 (centres undefined) | -12 | -1 | -4
CCCn1c(O)c(N=NC(=O)c2ccccc2N)c2ccccc21 | -6 | -7 | -2
CC(C)c1nc(NC(=O)c2[nH]ncc2Br)n(C)n1 | · | 85* | 49*
Oc1cc(O)c2c(c1)O[C@H](c1cc(O)c(O)c(O)c1)[C@H](O)C2 | 25 | · | 79*
CCOC(=O)c1c(-c2ccc(C)cc2)csc1N=Cc1nc(-c2ccccc2)oc1O | -7 | 3 | -7
O=C1C(=Cc2ccco2)Sc2ccccc21 | · | 8 | -5
O=C1/C(=C/c2cccc(Cl)c2)Oc2c1ccc(O)c2CN1CCN(CCO)CC1 | 12 | 50* | 15
Cc1ncc(C(=O)Nc2ccc3nc(-c4ccccc4C)oc3c2)[nH]1 | -1 | · | -2
Cc1cc(Br)cc2c1=NC(=O)C=2c1sc(=S)[nH]c1O | 94* | -2 | 5
O=C1CCCC2Nc3ncnc(Cl)c3OC12 (centres undefined) | · | 77* | 6
Cc1nn(C2CCS(=O)(=O)C2)c(C)c1C=C1CCn2c1nc1sc(C)c(C)c1c2=O (centres undefined) | · | -1 | -4
O=C1OC(c2ccc(Cl)c([N+](=O)[O-])c2)=N/C1=C\c1cc2cc3c4c(c2oc1=O)CCCN4CCC3 | -5 | 123* | -7
CCNc1cc(NCCNC(=O)Nc2ccc(OC)cc2OC)nc(C)n1 | · | 1 | 2
N#Cc1c(C(F)(F)F)cc(=O)n2c1[nH]c1ccccc12 | · | -3 | 46*
Cc1cc(C)c2cc3c(cc2n1)CCN3CC(O)CO (centres undefined) | · | 188* | -3
O=C(NCCN1CCCC1)[C@@]1(OCc2ccc(F)cc2)CC(OCc2c(F)cccc2F)[C@H](O)[C@H](O)C1 (some centres undefined) | -6 | 15 | -14
N#CC1C(=N)SC(=N)C(C#N)C1c1cccc(F)c1 (centres undefined) | 45* | 97* | 54*
Cc1cc(Cl)ccc1NC(=O)CN1C(=O)c2cccc([N+](=O)[O-])c2C1=O | -6 | -6 | -9
CCCCCCc1ccc(C(=O)N(CCCC)CC(=O)Nc2cc(C(C)(C)C)nn2C)cc1 | -4 | -1 | 0
SMILES | mcGAS inh | NPYLR7 ag | hcGAS lum
CCc1cc(N2CCOCC2)nc(SCc2ccc(C(=O)NCCc3ccccn3)o2)n1 | -6 | 5 | -3
O=C(/C=C/c1ccc(OC(F)(F)F)cc1)N[C@H](Cc1ccccc1)C(=O)N1CCC(C(=O)N2CCOCC2)CC1 | -7 | -4 | -5
CSc1nc(NC(C)C)c2cnn(CCNC(=O)COc3ccc(F)cc3)c2n1 | -6 | · | -4
Cc1cc(O)c(CN2CCOCC2)c2c1C(=O)/C(=C/c1cc3ccccc3o1)O2 | -3 | 28 | -1
CCN1C(=Cc2cc(C)[n+](CC3CCCO3)c(C)c2)Sc2ccccc21 (centres undefined) | -4 | 123* | -1
O=C(O)C=C1C(=O)Nc2ccccc21 | -4 | -1 | -6
O=S(=O)(NCCc1coc(-c2ccccc2)n1)c1ccc(F)cc1Cl | -1 | -1 | 5
O=[N+]([O-])c1ccc(Sc2nnnn2-c2ccccc2)c([N+](=O)[O-])c1 | 72* | 3 | -7
O=C(NN1C(=O)C2C3C=CC(C4CC34)C2C1=O)c1cccc(Cl)c1 (centres undefined) | 85* | 6 | -4
COC(=O)c1ccc(COC(CN2CCN(S(=O)(=O)c3c(C)nn(C)c3Cl)CC2)c2cccc(OC)c2)cc1 (centres undefined) | 2 | -6 | 0
COc1ccc(-c2cnc(N)cn2)cc1Cl | -11 | 5 | -3
Cc1c2c(nc3cc4c(cc13)OCO4)CCc1ccccc1-2 | · | 2 | 47*
Cc1cc(=O)n2[nH]cc(-c3ccc(F)cc3)c2n1 | · | -14 | -7
CC(=O)c1c(C)[nH]c(C(=O)Nc2nc(C)cs2)c1C | · | 6 | -5
COCCN(Cc1cccc(OC)c1)CC(O)COc1ccc(OC)cc1 (centres undefined) | -2 | 11 | -1
CCCC(=O)N1CCN(Cc2nnnn2-c2ccc(OCC)cc2)CC1 | -11 | 1 | -5
CCOC(=O)c1cc(C(=O)OCC)c2c(C)cc(C)cc(C)c1-2 | · | -7 | -27
COCC(=O)N1CCCC(C(=O)NC2CCCC[C@H]2NC(=O)c2ccccc2)C1 (some centres undefined) | -11 | · | -6
